Laboratory results as given in PubChem BioAssay (NCI).
The panel holds about 83,000 compounds, 20% with a hit somewhere; the sample as a whole holds those more often.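 Treatment: one concentration, 48 hours, 96-well format. Scoring: percent growth, with anything below 10 considered active.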 Unmarked numbers belong to inactive results. Activity calls are given as the source filed them.

Experiments:
Assay in all cases: NCI-60 one-dose screen, 48 h (100 = growth as untreated, 0 = no growth, -100 = all killed)
Conditions in all cases: 10 µM unless noted
NCI-H23 lung = test system: NCI-H23 lung
NCI-H226 lung = test system: NCI-H226 lung
NCI-H322M lung = test system: NCI-H322M lung
HOP-62 NSCLC = test system: HOP-62 NSCLC
NCI-H460 lung = test system: NCI-H460 lung
NCI-H522 lung = test system: NCI-H522 lung
A549/ATCC NSCLC = test system: A549/ATCC NSCLC
786-0 renal = test system: 786-0 renal
COLO 205 colon = test system: COLO 205 colon
DU-145 prostate = test system: DU-145 prostate
MALME-3M melanoma = test system: MALME-3M melanoma
MDA-MB-231 breast = test system: MDA-MB-231 breast
RXF 393 renal = test system: RXF 393 renal
SF-268 CNS = test system: SF-268 CNS
SF-295 CNS = test system: SF-295 CNS
UACC-257 melanoma = test system: UACC-257 melanoma
M14 melanoma = test system: M14 melanoma
HCT-15 colon = test system: HCT-15 colon
K-562 leukemia = test system: K-562 leukemia
SF-539 CNS = test system: SF-539 CNS

SMILES	growth (NCI-H23 lung)	growth (NCI-H226 lung)	growth (NCI-H322M lung)	growth (HOP-62 NSCLC)	growth (NCI-H460 lung)	growth (NCI-H522 lung)	growth (A549/ATCC NSCLC)	growth (786-0 renal)	growth (COLO 205 colon)	growth (DU-145 prostate)	growth (MALME-3M melanoma) [%]	growth (MDA-MB-231 breast)	growth (RXF 393 renal)	growth (SF-268 CNS)	growth (SF-295 CNS)	growth (UACC-257 melanoma)	growth (M14 melanoma)	growth (HCT-15 colon)	growth (K-562 leukemia)	growth (SF-539 CNS)
Cc1nn(-c2ccccc2)c(Cl)c1C(CC(=O)c1ccc(Cl)cc1)CC(=O)c1ccc(Cl)cc1	87.2%	88.6%	99%	97.8%	90.1%	71.6%	84.3%	81.8%	98.5%	103%	94.7	80.5%	92.2%	91.3%	92.4%	100%	83.9%	86.6%	–	–
COc1cc2c(-c3nc4cc(Cl)c(F)cc4s3)cc(=O)oc2c(C)c1OC	-48.6% (active)	-48.8% (active)	7.69% (active)	-65.7% (active)	-36.1% (active)	-83.9% (active)	-53.9% (active)	-70.2% (active)	-46.6% (active)	-85.3% (active)	–	-50.4% (active)	–	-63.5% (active)	-81.5% (active)	-77.6% (active)	-35.2% (active)	-39.1% (active)	-22.6% (active)	-89% (active)
COc1cc2c(C#N)n3c(c2cc1OC)C(=O)C(c1ccccc1)Oc1ccccc1-3 (stereo unspecified)	20.5%	21.8%	85.5%	53.8%	66.9%	-32.4% (active)	11.5%	48.5%	80.3%	72.8%	–	64.1%	–	43%	28.4%	89.3%	44.7%	31.5%	29.7%	83.5%
CCCCCCC/C(=N\N=C(N)N)c1ccc(O)cc1	57.5%	-8.37% (active)	56.9%	43.9%	26.7%	47.7%	51.9%	63.1%	-88.8% (active)	53.4%	50.6	-22.5% (active)	-35.5% (active)	45%	55.7%	27.1%	24.9%	64%	–	63.5%
COc1cc(C2=NN(C(C)=O)C(c3ccc(OC(C)=O)cc3OC(C)=O)O2)c(OC(C)=O)c2ccccc12 (stereo unspecified)	38%	27%	19.6%	24.3%	9.82% (active)	-7.78% (active)	8% (active)	11.2%	10.4%	26.8%	–	34.2%	–	19.7%	22.2%	-8.85% (active)	5.99% (active)	32.8%	6.47% (active)	7.95% (active)
COC(=O)[C@]1(CCSC)N[C@H](c2cn(-c3ccccc3)nc2C)[C@@H]2C(=O)N(c3ccc(C)cc3)C(=O)[C@@H]21	100%	129%	104%	99.5%	104%	89.6%	90.5%	97.1%	113%	103%	99	104%	133%	98.2%	97%	102%	96.6%	96.7%	–	–
CCC1(c2ccccc2)Oc2ccccc2-n2c(C#N)c3ccccc3c2C1=O (stereo unspecified)	97.2%	110%	90.3%	93.6%	105%	77.5%	93.6%	93.9%	106%	114%	–	98.5%	–	101%	93.3%	90.5%	94.3%	94%	86.7%	105%
COc1ccc(/C=C/C(=O)Nc2cccnc2Nc2ccc(F)cc2)cc1	93.6%	85.5%	101%	117%	108%	92.5%	84.6%	95.6%	109%	118%	122	91.7%	102%	112%	87.9%	97.9%	103%	102%	–	93.7%
Cc1cc([N+](=O)[O-])c(C)cc1C(=O)O	104%	99.8%	92.7%	103%	111%	96.1%	108%	97%	108%	109%	102	110%	112%	99.8%	96.9%	105%	100%	97.3%	–	98.5%
O=C1CCCN1C1CCN(Cc2cc3ccccc3[nH]c2=O)c2ccccc21 (stereo unspecified)	82.7%	78.3%	83.2%	79.5%	102%	63%	98.8%	85.2%	106%	101%	76.4	92.6%	99.4%	94.7%	72.3%	114%	86.1%	92.4%	–	97.2%
COc1ccc(/C=C(\C#N)c2ccccc2)cc1	95.7%	89.6%	97.5%	99.6%	98.9%	90.1%	81.8%	102%	103%	103%	–	78.4%	–	95.2%	94.7%	85.9%	88.7%	59.5%	28.8%	87.3%
COC(=O)[C@]1(C(C)C)N[C@H](c2cn(-c3ccccc3)nc2-c2ccccc2)[C@@H]2C(=O)N(c3ccc(Cl)cc3)C(=O)[C@@H]21	92.9%	105%	99.1%	95.7%	105%	81.4%	101%	81.9%	106%	111%	107	105%	113%	90.8%	106%	107%	87.6%	96%	–	–
COc1cc(/C=C/C(=O)c2c(-c3ccc(F)cc3)nc3sc(C)nn23)cc(OC)c1OC	51.4%	38.9%	52.6%	9.53% (active)	11.8%	-27% (active)	12.2%	24.6%	33%	0.196% (active)	–	7.91% (active)	–	16.6%	49.6%	46.6%	34.9%	15.9%	2.54% (active)	21.2%
O=C1NCC(Nc2ccc(Br)cc2Cl)C(=O)N1 (stereo unspecified)	100%	109%	126%	113%	112%	93%	122%	103%	98%	119%	–	104%	112%	105%	118%	160%	93.8%	107%	95.5%	98.9%
O=C(/C=C/c1ccc(Cl)cc1)c1ccccc1	109%	91%	92.2%	115%	107%	81.1%	88.9%	93.7%	120%	106%	–	119%	–	102%	94.3%	102%	100%	75.4%	66.6%	103%
N#Cc1c2ccccc2c2n1-c1ccccc1OC(c1ccccc1)C2=O (stereo unspecified)	22.6%	21.2%	81.5%	32.6%	31.8%	-43.7% (active)	10.4%	31.7%	63.9%	56.7%	–	22.3%	–	30.1%	16.3%	53.3%	41.4%	13.8%	13%	77.2%
CCOC(=O)/C(=C/c1ccccc1)C(=O)c1ccccc1	82.4%	84.3%	84.2%	74.9%	88.3%	67.6%	79.8%	80.5%	95.4%	50.3%	–	81.4%	–	62%	83%	64.1%	66.1%	51.9%	38.9%	84.4%
